From PubChem BioAssay AID1851 (National Center for Advancing Translational Sciences (NCATS), 2009) come the findings set out here.

SMILES strings stand for the structures. Out of some 16,000 compounds screened, about 5,100 (32%) were called active. About 25% were inconclusive and are not listed. Calls follow the shape of the dose curve; as a rule, active = well fitted curve in the direction sought with a large enough effect; inconclusive = small, poorly fitted or top-dose-only effect, or effect the other way; inactive = no such curve, though single readings can be large or run the other way. This is one part of the list.
% is scaled to controls: 0 for no effect and ±100 for the full control effect.

The target of this test is Cytochrome P450 3A4 (Homo sapiens) (UniProt P08684). The experiment in a line: Cytochrome panel assay with activity outcomes. The following applies: recombinant CYP, pro-luciferin dealkylation, luminescence, p450-cyp3a4; series mostly up to 57.1 µM.
Chain of Cytochrome P450 3A4 (Homo sapiens) (P08684 whole entry, looked up): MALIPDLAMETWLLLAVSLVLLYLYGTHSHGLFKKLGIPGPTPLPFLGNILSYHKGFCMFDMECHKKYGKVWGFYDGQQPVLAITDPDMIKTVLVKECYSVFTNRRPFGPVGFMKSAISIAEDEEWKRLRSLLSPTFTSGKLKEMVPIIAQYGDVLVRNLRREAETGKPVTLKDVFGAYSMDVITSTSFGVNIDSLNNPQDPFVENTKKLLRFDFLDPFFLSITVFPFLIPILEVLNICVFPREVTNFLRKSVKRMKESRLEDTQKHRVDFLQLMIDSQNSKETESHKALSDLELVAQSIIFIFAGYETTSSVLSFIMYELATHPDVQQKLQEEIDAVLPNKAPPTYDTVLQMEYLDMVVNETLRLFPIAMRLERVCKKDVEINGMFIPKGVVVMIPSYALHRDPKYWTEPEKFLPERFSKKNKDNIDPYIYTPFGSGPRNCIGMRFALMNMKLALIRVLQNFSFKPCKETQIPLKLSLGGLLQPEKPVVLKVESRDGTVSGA
Turning to `C=C1[C@@H]2CC[C@H]3[C@@]4(C)C[C@@H](O[C@@H]5O[C@H](CO)[C@H](OS(=O)(=O)O)[C@@H](OS(=O)(=O)O)[C@@H]5OC(=O)CC(C)C)C[C@@H](C(=O)O)[C@H]4CC[C@@]3(C2)[C@H]1O`, the activity, negative = inhibition result is “inactive”. Still for that read-out and setting: with `C[C@@]12CCC(=O)C=C1C=C[C@H]1[C@H]3CC[C@](O)(CCC(=O)O)[C@]3(C)CC[C@@H]12` the entry was “inactive”; with `NO`, “inactive”; with `Cc1c2cc[n+](CCN3CCCCC3)cc2c(C)c2c1[nH]c1ccc(O)cc12`, -14.8% [at 11.4 µM] (inactive).

`CCCN(CCC)[C@@H]1CCc2ccc(O)cc2C1`: the activity, negative = inhibition entry was “inactive”. With `COC(=O)C[C@](O)(CCCC(C)(C)O)C(=O)O[C@@H]1C(OC)=C[C@]23CCCN2CCc2cc4c(cc2[C@H]13)OCO4`, the AC50 is 12.6 µM (active).

In the case of `NC[C@@H](CC(=O)O)c1ccc(Cl)cc1`, the activity, negative = inhibition was -14.9% [at 25.6 µM] (inactive). With `CC(=O)OC1N=C(c2ccccc2)c2cc(Br)ccc2N(C)C1=O` (configuration not stated), the activity, negative = inhibition result is “inactive”. Take `C[C@@H]1Cc2cc3c(cc2C(c2ccc(N)cc2)=NN1)OCO3`: the AC50 is 2.51 µM (active).

Regarding `CCCN(CCC)[C@@H]1CCc2cccc(O)c2C1`, the activity, negative = inhibition result is “inactive”. The same measure, in the same setting: with `C#C[C@@]1(O)CC[C@@H]2[C@@H]3CCC4=CC(=O)CC[C@@]4(C)[C@H]3CC[C@]21C` the entry was “inactive”; with `C=C[C@H]1CN2CC[C@@H]1C[C@H]2[C@@H](O)c1ccnc2ccccc12`, “inactive”; with `CCCN(CCC)C1Cc2cc(OC)c(OC)cc2C1`, “inactive”. Turning to `N[C@H](CCCCCP(=O)(O)O)C(=O)O`, the activity, negative = inhibition entry was “inactive”. In the case of `O=C1C2CCN(CC2)C1(CO)CO`, the activity, negative = inhibition result is “inactive”.

Take `C[C@@]12CC[C@H]3[C@@H](CC=C4C[C@H](OS(=O)(=O)O)CC[C@]43C)[C@H]1CCC2=O`: the activity, negative = inhibition result is “inactive”. Turning to `COC(=O)Nc1nc2ccc(C(=O)c3cccs3)cc2[nH]1`, the activity, negative = inhibition entry is “inactive”. Regarding `COC(=O)[C@@]1(Cc2ccc(F)cc2)[C@H]2c3cc(C(=O)N(C)C)[nH]c3C[C@H]2CN1C(=O)c1ccccc1`, the AC50 is 0.631 µM (active). The same measure, in the same setting: with `CCOP(=O)(OCC)c1nc(/C=C/c2ccccc2)oc1NCc1ccccc1` the figure was 14.1 µM (active). On to `c1csc(CN2CCC3(CCNCC3)CC2)n1`, for which the activity, negative = inhibition entry is “inactive”. For `C[N+]1(C)[C@@H]2CC[C@H]1CC(OC(=O)[C@@H](CO)c1ccccc1)C2` (some centres not stated), the activity, negative = inhibition entry was “inactive”. For the molecule `CC(C)CN1CC[C@@]2(CCCN(C(=O)Oc3ccccc3)C2)C1`, the AC50 is 12.6 µM (active).

For `Cc1cccc(NC(=S)NC2CC3CCCC(C2)N3Cc2cccs2)c1` (configuration not stated), the activity, negative = inhibition was -1.32% [at 2.29 µM] (inactive). Take `CC(C)(C)c1o[nH]c(=O)c1C[C@H](N)C(=O)O`: the activity, negative = inhibition result is “inactive”. On the same count and under the same terms, with `CCCN1CCC[C@@H]2Cc3[nH]ncc3C[C@H]21` the entry was “inactive”; with `C[C@]12N[C@@H](Cc3ccccc31)c1ccccc12`, “inactive”; with `O=C(C[n+]1ccc2ccccc2c1)c1ccc2ccc3ccccc3c2c1`, -29.1% [at 11.4 µM] (inactive). On the same count and under the same terms, with `NCC1(CC(=O)O)CCCCC1` the entry was “inactive”; with `C[N+](C)(C)CC#CCN1CCCC1=O`, “inactive”.

Regarding `Cc1oc(-c2ccccc2F)nc1CS(=O)CC(=O)N1CCC2(CC1)OCCO2` (configuration not stated), the AC50 was 25.1 µM (active). Turning to `CN1CC[C@@]23c4ccccc4N[C@H]1[C@]21CCN(C)[C@@H]3Nc2ccccc21`, the activity, negative = inhibition result is “inactive”.

On to `O=C(Oc1ccccc1)N1CCC2(CCCN(Cc3nccs3)C2)CC1`, for which the AC50 is 12.6 µM (active). `NCCc1c[nH]c2ccc(OC(=O)C(=O)O)cc12`: the activity, negative = inhibition is -35.7% [at 11.4 µM] (inactive). The same measure, in the same setting: the value for `c1cncc([C@@H]2CCCCN2)c1` was “inactive”.

Turning to `O=c1c2ccccc2nc(N2CCCC2)n1-c1ccc(Cl)cc1`, the AC50 is 12.6 µM (active). On the same count and under the same terms, the value for `Cc1ccc(N(C)C(=O)Oc2cccc3ccc(C)nc23)cc1` was 15.8 µM (active).

As to `S=P(C1CCCCC1)(C1CCCCC1)[C@H](c1cccnc1)N1CCCC1`, the AC50 was 3.16 µM (active).

Take `Nc1nc(OCc2ccccc2)c2[nH]cnc2n1`: the AC50 is 7.94 µM (active). Consider `Nc1nc(N)c(N=Nc2ccc([As](=O)(O)O)cc2)c(=O)[nH]1`, for which the activity, negative = inhibition is 8.58% [at 11.4 µM] (inactive). For `COc1cc(CNC(=O)CCCC/C=C\C(C)C)ccc1O`, the AC50 is 3.98 µM (active).

`CC(C)=C[C@H]1[C@@H](C(=O)OCc2cc3c(cc2Cl)OCO3)C1(C)C`: the AC50 was 0.316 µM (active).

For `Cc1o[nH]c(=O)c1C[C@H](N)C(=O)O`, the activity, negative = inhibition result is “inactive”. Still for that read-out and setting: the value for `COCCNC(=S)NC1CC2CCCC(C1)N2Cc1cccs1` (configuration not stated) was “inactive”. On the same count and under the same terms, with `C[C@@H]1O[C@H](C[N+](C)(C)C)CS1` the entry was “inactive”; with `CN1CCN(c2ccc3ccccc3n2)CC1`, “inactive”. The same measure, in the same setting: the value for `CC(C(=O)c1c[nH]c2ccccc12)N1CCSCC1` (configuration not stated) was -1.61% [at 2.29 µM] (inactive); that for `C[C@H]1CN(C2CCC(C#N)(c3ccc(F)cc3)CC2)CC[C@@]1(C(=O)O)c1ccccc1` (some centres not stated) was 0.78% [at 25.6 µM] (inactive). For the molecule `C/C=C(\C)C(=O)O[C@@H]1C(C)=C2[C@H]([C@@H]1OC(=O)CCCCCCC)[C@@](C)(OC(C)=O)C[C@@H](OC(=O)CCC)[C@@]1(O)[C@H]2OC(=O)[C@]1(C)O`, the AC50 was 3.98 µM (active). `O=C(O)c1ccccc1Nc1cccc(C(F)(F)F)c1`: the activity, negative = inhibition was -0.956% [at 25.6 µM] (inactive). For the molecule `O=C(Oc1ccccc1)N1CCC2(CCCN(C(c3ccccc3)c3ccccc3)C2)CC1`, the activity, negative = inhibition result is “inactive”.

As for `C[N+]1([O-])[C@@H]2CC(OC(=O)[C@@H](CO)c3ccccc3)C[C@@H]1[C@H]1O[C@H]12` (some centres not stated), the activity, negative = inhibition entry is “inactive”. For the molecule `C[C@H](N)Cc1c[nH]c2ccc(O)cc12`, the activity, negative = inhibition result was “inactive”.

`O=C1C=CC(=O)c2c1ccc1c2ccc2ccccc21`: the activity, negative = inhibition result was “inactive”. Same read-out and setting: the value for `O=C1NC(=S)NC(=O)C1=Cc1cccc2cc3ccccc3cc12` was -17.5% [at 11.4 µM] (inactive). Regarding `N[C@@]1(C(=O)O)CC[C@H](C(=O)O)C1`, the activity, negative = inhibition entry was “inactive”. Same read-out and setting: with `C=C[C@@H]1CN2CC[C@H]1C[C@H]2[C@H](O)c1ccnc2ccccc12` the figure was -1.79% [at 11.4 µM] (inactive); with `CCN1CCN(c2ccc(NC(=O)C(C)C)cc2Cl)CC1`, “inactive”. For `OC(Cn1c2ccccc2c2ccccc21)C[n+]1ccccc1` (configuration not stated), the activity, negative = inhibition was -1.96% [at 2.29 µM] (inactive). Same read-out and setting: the value for `CC(=O)O[C@H]1C[C@@H](O[C@@H]2[C@H](C)O[C@H](O[C@@H]3[C@H](C)O[C@H](O[C@@H]4CC[C@@]5(C)[C@@H](CC[C@]6(C)[C@]5(C)C[C@H](O)[C@]5(C)[C@@H](C7=CC(=O)OC7)CC[C@@]56O)C4)C[C@@H]3O)C[C@@H]2O)O[C@@H](C)[C@H]1O[C@H]1O[C@@H](CO)[C@@H](O)[C@@H](O)[C@@H]1O` was “inactive”. On the same count and under the same terms, with `CC(C)C[C@H](NP(=O)(O)O[C@@H]1O[C@@H](C)[C@@H](O)[C@@H](O)[C@H]1O)C(=O)N[C@@H](Cc1c[nH]c2ccccc12)C(=O)O` the entry was “inactive”; with `C[C@](N)(CCP(=O)(O)O)C(=O)O`, “inactive”. Same read-out and setting: with `CC[C@@]1(O)C(=O)OCc2c1cc1n(c2=O)Cc2cc3c(NC(=O)CN)cccc3nc2-1` the figure was 0.232% [at 11.4 µM] (inactive).

With `CCSc1nnc(C(N)Cc2ccccc2)o1` (configuration not stated), the AC50 was 11.2 µM (active).

Regarding `CC(C)(C)c1cc(C=C(C#N)C#N)cc(C(C)(C)C)c1O`, the AC50 is 3.16 µM (active).

As for `C[C@@H]1O[C@H]1P(=O)(O)O`, the activity, negative = inhibition result was “inactive”. In the case of `O=C(O)[C@@H]1[C@H](C(=O)O)[C@]2(Cl)C(Cl)=C(Cl)[C@@]1(Cl)C2(Cl)Cl`, the activity, negative = inhibition was -9.54% [at 11.4 µM] (inactive).

For the molecule `NC(N)=NN=Cc1c(Cl)cccc1Cl`, the activity, negative = inhibition result is “inactive”.

In general, AC50 refers to the concentration giving half of the maximal activity seen.
